Source: PubChem
This excerpt belongs to a sample that is enriched for hits.
HttQ103 aggreg – inhibitors of mutant huntingtin aggregate formation in PC12 cells; PC12 HttQ103-GFP aggregates, Acumen cytometry, 40 h; Potency, µM (titrated, usually from 46.1 µM), hits mostly inhibitors; 220,000 tested, 1.1% active; note: nearly all actives have a fitted effect of over 60% in size
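Read-out: GFP aggregate count by laser scanning cytometer (488 nm excitation, 500-530 nm emission, 1–25 µm objects >6 SD above background). Cells: PC12, inducible HTTex1-Q103-GFP, 100 nM tebufenozide; compounds titrated.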
PNC inhibitor – perinucleolar compartment assembly inhibition. PC3M PTB-GFP, PNC prevalence imaging, 16 h; active compounds read low. activity change (PNC), negative = inhibition, % at 10 µM. 140,000 tested, 3.1% active;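 active = readout at or below -70, meaning at least 70% loss of cells showing the perinucleolar compartment, a nuclear body marking cancer cells; inconclusive = readout between -30 and a set limit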
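Compounds are pinned in duplicate onto adhered PC3M cells stably expressing GFP-tagged PTB and incubated 16 h at 37 C. Cells are then fixed, nuclei stained with Hoechst, and PNC-positive cells counted.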
HTT ATP protect – Huntington cell model cytoprotection by ATP luminescence. PC12 HTT-Q103 induced, cytoprotection, ATP luminescence, 40 h. Potency, µM (highest dose often 56.4 µM), most hits filed as activators. 230,000 tested, 0.14% active. AID 1471; note: nearly all actives have a fitted effect of over 45% in size
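ATP quantification (ATPlite) reports survival of PC12 cells in which tebufenozide, 100 nM final, switches on Htt exon 1 with 103 glutamines linked to GFP; compounds are titrated.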
Each line names hits and unclear results; the compound was inactive in the other large screens. Unless noted, calls come from the whole dose curve; as a rule, active = well fitted curve in the direction sought with a large enough effect; inconclusive = small, poorly fitted or top-dose-only effect, or another doubt; inactive = no such curve, though single readings can be large; an effect the other way counts as inactive or inconclusive.

O=C(Cn1[nH]c(=O)c2ccccc2c1=O)NC1CCN(Cc2ccccc2)CC1	none
CCCn1c(SCC(=O)Nc2cc(S(=O)(=O)N3CCOCC3)ccc2Cl)n[nH]c1=O	none
CCOC(=O)CCc1c(C)c(C#N)c2nc3ccccc3n2c1-n1cnc2ccccc21	none
COc1ccc(NC(=O)CCSc2ccc3ccccc3n2)cc1	PNC inhibitor inconclusive
COc1ccc(N2C(=O)c3ccccc3S2(=O)=O)cc1	none (no result: PNC inhibitor)
COc1ccc2c(c1)-c1ccccc1S(=O)(=O)N2C(C)=O	PNC inhibitor -114.2
CC(C)(C)c1ccc(C(O)CCCN2CCC(C(O)(c3ccccc3)c3ccccc3)CC2)cc1 (configuration not stated)	HttQ103 aggreg 22µM
O=C(NC1CCCCC1)C1CN(S(=O)(=O)c2ccccc2)CCN1S(=O)(=O)c1ccccc1 (configuration not stated)	none
CCCCOc1ccc(CONS(=O)(=O)c2ccc(NC(C)=O)cc2)cc1Cl	none
Clc1cccc(NCc2nnc3n2CCCCC3)c1	HTT ATP protect 3.98µM (no result: PNC inhibitor)
Cc1c(NC2(C#N)CCCCC2)c(=O)n(-c2ccccc2)n1C	none (no result: PNC inhibitor)
O=S(=O)(c1ccccc1)c1nc(-c2ccco2)oc1N1CCCCCC1	none
COc1ccc(C(c2nnnn2CC2CCCO2)N2CCN(c3ccc(F)cc3)CC2)cc1 (configuration not stated)	PNC inhibitor -85.9
Cc1ccc2cc(CN(CCN3CCCC3)C(=O)Nc3ccc(F)cc3)c(=O)[nH]c2c1C	none
N#Cc1c(SCC(=O)O)nc(N2CCOCC2)c2c1CCCC2	none (no result: PNC inhibitor)
O=C1C2C3C=CC(C3)C2C(=O)N1c1ccc2ccccc2n1 (configuration not stated)	PNC inhibitor inconclusive
CCC1CCCCN1C(=O)CSc1nnc(-c2ccc(OC)cc2)o1 (configuration not stated)	none
Cc1ccc(NC(=O)COC(=O)Cn2c(C)csc2=O)cc1C	none
Cc1ccc(Nc2c(-c3ccc(N4CCOCC4)cc3)nc3ncccn23)cc1C	PNC inhibitor -102 (no result: HTT ATP protect)
O=C(CSCc1nc2ccccc2[nH]1)N1CCN(c2ccc(F)cc2)CC1	HttQ103 aggreg inconclusive
CCn1c(-c2ccc(C)cc2)n[nH]c1=S	none
CC1(C)CC(NC(=O)C2CCCCC2C(=O)O)CC(C)(C)N1 (configuration not stated)	PNC inhibitor -99
N#C/C(=C/c1ccc(N2CCCCC2)o1)C(=O)Nc1ccc2ccccc2c1	HttQ103 aggreg 2.5µM, PNC inhibitor -91
CC1(C)Cc2ccccc2-c2c1c(=O)n(Cc1ccccc1)c1nnnn21	PNC inhibitor -100
COCC(C)NC(=O)CCS(=O)(=O)c1nc(-c2ccc(OC)cc2)cc(C(F)(F)F)n1 (configuration not stated)	HttQ103 aggreg inconclusive, PNC inhibitor -88.5
Cc1cc(O)c(C(C)C)cc1NC1=NS(=O)(=O)c2ccccc21	none
CC(C)CC1c2[nH]c3ccccc3c2CCN1CCCn1cccn1 (configuration not stated)	none (no result: PNC inhibitor)
COc1ccc2cc(CN(CC3CCCO3)S(=O)(=O)c3ccc(C(C)=O)cc3)c(=O)[nH]c2c1 (configuration not stated)	none
CCOC(=O)N1CCN(S(=O)(=O)c2ccc3c(c2)CCN3C(=O)C2CC2)CC1	none
Cc1cccc(Cn2ccc(NC(=O)c3ccc4c(c3)OCO4)n2)c1	none (no result: PNC inhibitor)
Cc1ccc(C(c2nnnn2CC2CCCO2)N2CCN(C)CC2)cc1 (configuration not stated)	none (no result: PNC inhibitor)
Cc1sc2nc(-c3cccs3)nc(N3CCCN(C)CC3)c2c1C	HttQ103 aggreg inconclusive, PNC inhibitor inconclusive
Cc1cccc2c(C(=O)N3CCN(C(=O)c4ccco4)CC3)cc(-c3cccc(Br)c3)nc12	HttQ103 aggreg 8.9µM (no result: PNC inhibitor)
Cc1cccc(CSc2nc(N)c(C#N)c(-c3cccs3)c2C#N)c1	HttQ103 aggreg inconclusive
O=C(/C=C/Nc1ccccc1)C(F)(F)F	none (no result: PNC inhibitor)
CSc1ccccc1NC(=O)CSCc1ccccc1Br	none
C/C(CC(=O)NCC(C)C)=N\NC(=O)COc1cc(C)c(Br)cc1Br	none
O=C(NC1CCCC1)c1cc(COc2ccc3ncccc3c2)on1	HTT ATP protect inconclusive (no result: PNC inhibitor)
CCCc1ccc(-c2cc(C(=O)NC3=NCCS3)c3ccccc3n2)cc1	HttQ103 aggreg 4µM, PNC inhibitor inconclusive
Cc1ccc(NC(=O)Cc2noc3ccccc23)cc1	PNC inhibitor -99.2
Cc1onc(-c2c(F)cccc2Cl)c1C(=O)N[C@@H]1C(=O)N2[C@H]1SC(C)(C)[C@H]2C(=O)O	HTT ATP protect inconclusive (no result: PNC inhibitor)
CC(=O)Nc1cccc(NC(C)=O)n1	PNC inhibitor -118.9
O=C(CCl)Nc1cn(-c2ccccc2)nc1-c1ccccc1	HttQ103 aggreg 22µM (no result: PNC inhibitor)
Cc1oc(-c2cccc(F)c2)nc1CN1CCCCC1CCn1cccn1 (configuration not stated)	none (no result: PNC inhibitor)
COc1ccnc(CSC(N)=Nc2ccccc2C(F)(F)F)c1	none (no result: HTT ATP protect)
Cc1ccc(Nc2c(-c3ccc(N4CCOCC4)cc3)nc3ncccn23)cc1	none (no result: HTT ATP protect)
COC(=O)CCS(=O)(=O)c1nc(-c2ccccc2)cc(C(F)(F)F)n1	HttQ103 aggreg inconclusive
